Counter-ions that a name gives are not always drawn.
Experiments:
Test in all cases: phenotypically active (imaging signature differs from DMSO and reproducible) at any of 0.3-9 uM (binary (1 = active, 0 = inactive)); higher = active
Settings in all cases: treatment time: 24 h
[1] = system: A549-ACTB-RAB5A
Summary of the method: (§1)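 Fifteen reporter lines derived from A549, HepG2 and WPMY1 cells by gene editing, carrying BFP for segmentation plus GFP and RFP/FusionRed markers, were exposed to 0.3, 1, 3 or 9 µM for 24 h in four wells each and imaged live. Live-cell features from each well were normalised to solvent control wells. A well set counted as deviating when ≥3 of 4 wells lay beyond the 95th percentile of control Euclidean distances, and as reproducible when the median replicate Pearson correlation exceeded the 95th percentile of non-replicates. Phenotypic activity was assigned only when both criteria were met.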

[2] = system: A549-CANX-COX4
Summary of the method: as §1

[3] = system: A549-GM130-SQSTM1
Summary of the method: as §1

[4] = system: A549-TP53BP1-CLTA
Summary of the method: as §1

[5] = system: A549-TUBA1B-RELA
Summary of the method: as §1

[6] = system: HepG2-ACTB-RAB5A
Summary of the method: as §1

[7] = system: HepG2-CANX-COX4
Summary of the method: as §1

[8] = system: HepG2-GM130-SQSTM1
Summary of the method: as §1

[9] = system: HepG2-TP53BP1-CLTA
Summary of the method: as §1

[10] = system: HepG2-TUBA1B-RELA
Summary of the method: as §1

[11] = system: WPMY1-ACTB-RAB5A
Summary of the method: as §1

[12] = system: WPMY1-CANX-COX4
Summary of the method: as §1

[13] = system: WPMY1-GM130-SQSTM1
Summary of the method: as §1

[14] = system: WPMY1-TP53BP1-CLTA
Summary of the method: as §1

[15] = system: WPMY1-TUBA1B-RELA
Summary of the method: as §1

Measured: phenotypically active

N[C@@H](C(=O)O)c1ccc(C(=O)O)c(C(=O)O)c1
inactive: [1] 0 | [2] 0 | [3] 0 | [4] 0 | [5] 0 | [6] 0 | [7] 0 | [8] 0 | [9] 0 | [10] 0 | [11] 0 | [12] 0 | [13] 0 | [14] 0 | [15] 0

Cc1cc(-c2ccc(/C=C3\S/C(=N\c4ccc(Cl)c(C(=O)O)c4)NC3=O)o2)c([N+](=O)[O-])cc1C
inactive: [1] 0 | [2] 0 | [3] 0 | [4] 0 | [5] 0 | [6] 0 | [7] 0 | [8] 0 | [9] 0 | [10] 0 | [11] 0 | [12] 0 | [13] 0 | [14] 0 | [15] 0

CC(C)c1ccc(NC(=O)Cn2cnc3c2c(=O)n(C)c(=O)n3C)cc1
inactive: [1] 0 | [2] 0 | [3] 0 | [4] 0 | [5] 0 | [6] 0 | [7] 0 | [8] 0 | [9] 0 | [10] 0 | [11] 0 | [12] 0 | [13] 0 | [14] 0 | [15] 0

CC[N+](CC)(CC)CCOc1cccc(OCC[N+](CC)(CC)CC)c1OCC[N+](CC)(CC)CC [gallamine-triethiodide]
inactive: [1] 0 | [2] 0 | [3] 0 | [4] 0 | [5] 0 | [6] 0 | [7] 0 | [8] 0 | [9] 0 | [10] 0 | [11] 0 | [12] 0 | [13] 0 | [14] 0 | [15] 0

C#C[C@]1(O)CC[C@H]2[C@@H]3CCC4=CC(=NO)CC[C@@H]4[C@H]3CC[C@@]21CC [norelgestromin]
inactive: [1] 0 | [2] 0 | [3] 0 | [4] 0 | [5] 0 | [6] 0 | [7] 0 | [8] 0 | [9] 0 | [10] 0 | [11] 0 | [12] 0 | [13] 0 | [14] 0 | [15] 0

CCN1C(C)(C)CC(Oc2ccc(C(=O)Nc3ccc(NC(=O)Nc4cc(C(C)(C)C)on4)cc3)nc2)CC1(C)C
inactive: [1] 0 | [2] 0 | [3] 0 | [4] 0 | [5] 0 | [6] 0 | [7] 0 | [8] 0 | [9] 0 | [10] 0 | [11] 0 | [12] 0 | [13] 0 | [14] 0 | [15] 0

CCOC(=O)CCNc1cc(N2CCc3ccccc3CC2)nc(-c2cccnc2)n1
inactive: [1] 0 | [2] 0 | [3] 0 | [4] 0 | [5] 0 | [6] 0 | [7] 0 | [8] 0 | [9] 0 | [10] 0 | [11] 0 | [12] 0 | [13] 0 | [14] 0 | [15] 0

CC(C[N+](C)(C)C)OC(N)=O (stereo not given) [bethanechol]
inactive: [1] 0 | [2] 0 | [3] 0 | [4] 0 | [5] 0 | [6] 0 | [7] 0 | [8] 0 | [9] 0 | [10] 0 | [11] 0 | [12] 0 | [13] 0 | [14] 0 | [15] 0

CC(C)c1ccc(CC(=O)N2CCC[C@@H](c3cccc(OC(C)(C)C(=O)O)c3)C2)cc1
inactive: [1] 0 | [2] 0 | [3] 0 | [4] 0 | [5] 0 | [6] 0 | [7] 0 | [8] 0 | [9] 0 | [10] 0 | [11] 0 | [12] 0 | [13] 0 | [14] 0 | [15] 0

Nc1ncnc2c1c(-c1ccc(Cl)cc1)nn2-c1cccc(-c2cnnn2Cc2cccc(-c3ccccc3)c2)c1
inactive: [1] 0 | [2] 0 | [3] 0 | [4] 0 | [5] 0 | [6] 0 | [7] 0 | [8] 0 | [9] 0 | [10] 0 | [11] 0 | [12] 0 | [13] 0 | [14] 0 | [15] 0

Cc1nc2c(O)cccc2c(=O)[nH]1
inactive: [1] 0 | [2] 0 | [3] 0 | [4] 0 | [5] 0 | [6] 0 | [7] 0 | [8] 0 | [9] 0 | [10] 0 | [11] 0 | [12] 0 | [13] 0 | [14] 0 | [15] 0

O=C(NC(CO)C(O)c1ccc([N+](=O)[O-])cc1)C(Cl)Cl (stereo not given) [Chloramphenicol]
inactive: [1] 0 | [2] 0 | [3] 0 | [4] 0 | [5] 0 | [6] 0 | [7] 0 | [8] 0 | [9] 0 | [10] 0 | [11] 0 | [12] 0 | [13] 0 | [14] 0 | [15] 0

C#C[C@]1(OC(C)=O)CC[C@H]2[C@@H]3CCC4=CC(=NO)CC[C@@H]4[C@H]3CC[C@@]21CC [norgestimate]
inactive: [1] 0 | [2] 0 | [3] 0 | [4] 0 | [5] 0 | [6] 0 | [7] 0 | [8] 0 | [9] 0 | [10] 0 | [11] 0 | [12] 0 | [13] 0 | [14] 0 | [15] 0

C[C@@H](CO)CCC[C@@H](C)[C@H]1CC[C@H]2[C@@H]3CC=C4C[C@@H](O)CC[C@]4(C)[C@H]3CC[C@]12C [27-Hydroxycholesterol]
inactive: [1] 0 | [2] 0 | [3] 0 | [4] 0 | [5] 0 | [6] 0 | [7] 0 | [8] 0 | [9] 0 | [10] 0 | [11] 0 | [12] 0 | [13] 0 | [14] 0 | [15] 0

Nc1nnc(-c2cccc(Cl)c2Cl)c(N)n1 [lamotrigine]
inactive: [1] 0 | [2] 0 | [3] 0 | [4] 0 | [5] 0 | [6] 0 | [7] 0 | [8] 0 | [9] 0 | [10] 0 | [11] 0 | [12] 0 | [13] 0 | [14] 0 | [15] 0

CCCCCCC(=O)OC1CC(C)(C)NC(C)(C)C1 [TMPH hydrochloride]
inactive: [1] 0 | [2] 0 | [3] 0 | [4] 0 | [5] 0 | [6] 0 | [7] 0 | [8] 0 | [9] 0 | [10] 0 | [11] 0 | [12] 0 | [13] 0 | [14] 0 | [15] 0

OC[C@H]1NC[C@@H](O)[C@@H](O)[C@@H]1O [1-Deoxymannojirimycin hydrochloride]
inactive: [1] 0 | [2] 0 | [3] 0 | [4] 0 | [5] 0 | [6] 0 | [7] 0 | [8] 0 | [9] 0 | [10] 0 | [11] 0 | [12] 0 | [13] 0 | [14] 0 | [15] 0

Cn1cnc([N+](=O)[O-])c1Sc1ncnc2nc[nH]c12 [azathioprine]
inactive: [1] 0 | [2] 0 | [3] 0 | [4] 0 | [5] 0 | [6] 0 | [7] 0 | [8] 0 | [9] 0 | [10] 0 | [11] 0 | [12] 0 | [13] 0 | [14] 0 | [15] 0

C[N+]1(C)CCC(=C(c2ccccc2)c2ccccc2)CC1 [diphemanil]
inactive: [1] 0 | [2] 0 | [3] 0 | [4] 0 | [5] 0 | [6] 0 | [7] 0 | [8] 0 | [9] 0 | [10] 0 | [11] 0 | [12] 0 | [13] 0 | [14] 0 | [15] 0

CC(C)C(=O)c1c(C(C)C)nn2ccccc12 [Ibudilast]
inactive: [1] 0 | [2] 0 | [3] 0 | [4] 0 | [5] 0 | [6] 0 | [7] 0 | [8] 0 | [9] 0 | [10] 0 | [11] 0 | [12] 0 | [13] 0 | [14] 0 | [15] 0

NC(=O)OCC(COC(N)=O)c1ccccc1 [felbamate]
inactive: [1] 0 | [2] 0 | [3] 0 | [4] 0 | [5] 0 | [6] 0 | [7] 0 | [8] 0 | [9] 0 | [10] 0 | [11] 0 | [12] 0 | [13] 0 | [14] 0 | [15] 0

NC(=O)N1c2ccccc2C=Cc2ccccc21 [carbamazepine]
inactive: [1] 0 | [2] 0 | [3] 0 | [4] 0 | [5] 0 | [6] 0 | [7] 0 | [8] 0 | [9] 0 | [10] 0 | [11] 0 | [12] 0 | [13] 0 | [14] 0 | [15] 0

CC1(C)CCC(C)(C)c2cc(C3(c4ccc(C(=O)O)cc4)OCCO3)ccc21
inactive: [1] 0 | [2] 0 | [3] 0 | [4] 0 | [5] 0 | [6] 0 | [7] 0 | [8] 0 | [9] 0 | [10] 0 | [11] 0 | [12] 0 | [13] 0 | [14] 0 | [15] 0

CC[N+](CC)(CCNC(=O)C(=O)NCC[N+](CC)(CC)Cc1ccccc1Cl)Cc1ccccc1Cl [ambenonium]
inactive: [1] 0 | [2] 0 | [3] 0 | [4] 0 | [5] 0 | [6] 0 | [7] 0 | [8] 0 | [9] 0 | [10] 0 | [11] 0 | [12] 0 | [13] 0 | [14] 0 | [15] 0
